Consider seven compounds from PubChem BioAssay (Tox21).

Test [1] addresses Progesterone receptor (Homo sapiens) (UniProt P06401). Briefly: qHTS assay to identify small molecule antagonists of the progesterone receptor (PR) signaling pathway (AID 1346795; active = well fitted inhibition curve with a large enough effect in the signal ratio in the repeat runs, not every such curve was filed as active; the % refers to the signal ratio; also: potency is read from the fitted curve at half-maximal effect). The essentials:
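Stimulus R5020 at 1 nM final; cells HEK293T PR-UAS-bla; medium with 2% charcoal-stripped FBS; compound exposure 16 hr at 37C, 5% CO2; detection by FRET beta-lactamase substrate, 2 hr, room temperature.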

Test [2] in a line: qHTS assay to identify small molecule antagonists of the progesterone receptor (PR) signaling pathway - cell viability counter screen (AID 1346798). Also: series mostly up to about 92 µM; nearly all actives have a fitted effect of over 50% in size. The essentials:
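In the same plates used for the beta-lactamase readout, cell viability of compound- and R5020-treated PR-UAS-bla HEK293T cells (16 hr, 37C) was assessed by CellTiter-Glo luminescence.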

Test [3] in a line: qHTS assay to identify small molecule agonists of the progesterone receptor (PR) signaling pathway - cell viability counter screen (AID 1346799; calls by dose curve; also: nearly all actives have a fitted effect of over 45% in size; also: potency is read from the fitted curve at half-maximal effect). The essentials:
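Multiplexed viability read: CellTiter-Glo luminescence, 30 min RT, following LiveBLAzer FRET measurement on PR-UAS-bla HEK293T cells exposed to compounds 16 hr.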

Test [4] is described as follows: qHTS assay to identify small molecule antagonists of the TGF-beta/Smad signaling pathway - cell viability counter screen (AID 1346824). Also: nearly all actives have a fitted effect of over 50% in size. Put shortly:
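Cytotoxicity counter-screen run in the same wells as the beta-lactamase Smad reporter read: CellTiter-Glo luminescence after 30 min at room temperature. HEK 293T SBE-bla cells had 5 hr compound exposure at 37 C with TGF-beta1 (0.25 ng/mL stock).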

Test [5] is described as follows: qHTS assay to identify small molecule agonists of the TGF-beta/Smad signaling pathway - cell viability counter screen (AID 1346829). Also: top concentration of the series differs between compounds; nearly all actives have a fitted effect of over 45% in size. The essentials:
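Compound-treated SBE-bla HEK 293T cells (5 hr, 37 C) were assessed for viability with CellTiter-Glo in parallel with the reporter read.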

Test [6] in a line: qHTS assay to identify small molecule agonists of the TGF-beta/Smad signaling pathway (AID 1346859; active = well fitted activation curve with a large enough effect in the signal ratio in the repeat runs, not every such curve was filed as active; the % refers to the signal ratio; also: series mostly up to about 77 µM). The essentials: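 Screening used HEK 293T SBE-bla cells at 4,000/well. Test agents: 5 hr, 37 C. Detection: FRET substrate, 2 hr RT, then excitation 405 nm with emissions at 460 and 530 nm.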
For test [7], the target named is Thyrotropin-releasing hormone receptor (Homo sapiens) (UniProt P34981). The experiment in a line: qHTS assay to identify small molecule antagonists of the thyrotropin-releasing hormone receptor (TRHR) signaling pathway (AID 1346877; active = well fitted inhibition curve with a large enough effect in the repeat runs, not every such curve was filed as active; also: series mostly up to about 51 µM). Put shortly:
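Kinetic fluorescence (3 min, 1 s resolution) following stimulation with TRH at 1 nM final; HEK293 cells bearing human TRHR; 5 min compound preincubation at RT; concentration-response over 15 points, triplicates.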

For test [8] the target is unchanged. Briefly: qHTS assay to identify small molecule agonists of the thyrotropin-releasing hormone receptor (TRHR) signaling pathway (AID 1346891; calls by dose curve; also: series mostly up to about 58 µM). The essentials:
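Readout was intracellular calcium fluorescence in TRHR-Hek293 cells. Cells were incubated 18 h, dye-loaded 2 h at 37 °C, and treated with compound in agonist mode.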

The nature of test [9]: Human pregnane X receptor (PXR) small molecule agonists, qHTS cell viability counter screen (AID 1346977). Also: nearly all actives have a fitted effect of over 50% in size. Also: potency is read from the fitted curve at half-maximal effect. The essentials: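 In each well, the PXR reporter HepG2 line was checked for viability: CellTiter-Fluor reagent added 23hr post-dosing, fluorescence read after 1hr incubation at 37C.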
Test [10] can be described thus: Caspase-3/7 induction in HepG2 cells by small molecules, qHTS assay (AID 1346978). Also: nearly all actives have a fitted effect of over 15% in size. The essentials:
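Caspase-3/7 induction was measured by Caspase-Glo 3/7 luminescence (30 min, room temperature) after a 17 hr compound exposure of wild-type HepG2 cells seeded at 2,000 per well and pre-incubated 5 hr.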

Test [11] in a line: Caspase-3/7 induction in CHO-K1 cells by small molecules, qHTS cell viability counter screen (AID 1346979). Also: nearly all actives have a fitted effect of over 35% in size. The essentials:
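Following a 5hr settling period, CHO-K1 cells at 1,500 per well received DMSO-dissolved compounds. Cell viability was quantified 16hr later by CellTiter-Fluor fluorescence, measured after 1hr with reagent at 37C.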

A short description of test [12]: Caspase-3/7 induction in CHO-K1 cells by small molecules, qHTS assay (AID 1346980). Also: nearly all actives have a fitted effect of over 15% in size. The essentials: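 Luminescent Caspase-Glo 3/7 read (30min, room temperature) quantified apoptosis induction. Cells were wild-type CHO-K1, treated with compound for 17hr at 37 C and 5% CO2.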
A short description of test [13]: Caspase-3/7 induction in HepG2 cells by small molecules, qHTS cell viability counter screen (AID 1346981). Also: series mostly up to about 92 µM; nearly all actives have a fitted effect of over 30% in size. The essentials:
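In this quantitative HTS counter screen, compounds delivered in DMSO were left on unmodified HepG2 cells for 16 hr at 37 C. Viability was then determined fluorometrically with CellTiter-Fluor, in parallel with caspase-3/7 induction in the same wells.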

The target in test [14] is Cytochrome P450 2D6 (Homo sapiens) (UniProt P10635). Briefly: Cytochrome P450 Family 2 Subfamily D Member 6 (CYP2D6) small molecule antagonists: luciferase reporter qHTS assay (AID 1671196). Also: nearly all actives have a fitted effect of over 50% in size. Also: potency is read from the fitted curve at half-maximal effect. The essentials: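 Test chemicals meet CYP2D6 plus proluciferin substrate (10 min, RT); NADPH regenerating solution then drives turnover for 1 h. Detection reagent halts the reaction; luminescence measured after 20 min.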

For test [15], the target named is Cytochrome P450 2C19 (Homo sapiens) (UniProt P33261). Briefly: Cytochrome P450 Family 2 Subfamily C Member 19 (CYP2C19) small molecule antagonists: luciferase reporter qHTS assay (AID 1671197). Also: nearly all actives have a fitted effect of over 65% in size. Also: potency is read from the fitted curve at half-maximal effect. Put shortly:
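P450-Glo CYP2C19 screening system; proluciferin substrate; DMSO compound stocks; 10 min RT preincubation; NADPH regeneration, 1 h at 37C; luciferin detection reagent, 20 min RT; luminescence as RLU.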

In test [16] the target is Cytochrome P450 2C9 (Homo sapiens) (UniProt P11712). Briefly: Cytochrome P450 Family 2 Subfamily C Member 9 (CYP2C9) small molecule antagonists: luciferase reporter qHTS assay (AID 1671198). Also: nearly all actives have a fitted effect of over 50% in size. Also: potency is read from the fitted curve at half-maximal effect. The essentials: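 Enzyme-substrate mix preincubated with compound 10 min at room temperature; reaction started with NADPH regeneration solution, 1 h 37C. Luminescent luciferin product read after 20 min detection reagent.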

In test [17] the target is Nuclear receptor subfamily 1 group I member 2 (Homo sapiens) (UniProt O75469). The experiment in a line: Human pregnane X receptor (PXR) small molecule agonists, qHTS assay (AID 1346982). Also: nearly all actives have a fitted effect of over 35% in size. Also: potency is read from the fitted curve at half-maximal effect. The essentials:
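Reporter HepG2 cells expressing PXR-Luc are cultured in charcoal-stripped FBS (5%), treated with compounds for 24 hr at 37 C, and assayed by ONE-Glo luminescence after 30 min at room temperature.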

Values joined by “and” are separate entries in the source; they are usually repeats but may differ in a detail not shown here. Equal entries are not always repeated. Results filed as inconclusive are left out. Some compounds were tested as several samples or in several runs, with calls that do not always agree. Active and inactive are the calls of the source. Unless noted, calls follow the shape of the dose curve; as a rule, active = well fitted curve in the direction sought with a large enough effect in the repeat runs; inconclusive = weak or mixed curves; inactive = no such curve, though single readings can be large; an effect the other way counts as inactive or inconclusive.

Chain of Progesterone receptor (Homo sapiens) (P06401 whole entry, looked up): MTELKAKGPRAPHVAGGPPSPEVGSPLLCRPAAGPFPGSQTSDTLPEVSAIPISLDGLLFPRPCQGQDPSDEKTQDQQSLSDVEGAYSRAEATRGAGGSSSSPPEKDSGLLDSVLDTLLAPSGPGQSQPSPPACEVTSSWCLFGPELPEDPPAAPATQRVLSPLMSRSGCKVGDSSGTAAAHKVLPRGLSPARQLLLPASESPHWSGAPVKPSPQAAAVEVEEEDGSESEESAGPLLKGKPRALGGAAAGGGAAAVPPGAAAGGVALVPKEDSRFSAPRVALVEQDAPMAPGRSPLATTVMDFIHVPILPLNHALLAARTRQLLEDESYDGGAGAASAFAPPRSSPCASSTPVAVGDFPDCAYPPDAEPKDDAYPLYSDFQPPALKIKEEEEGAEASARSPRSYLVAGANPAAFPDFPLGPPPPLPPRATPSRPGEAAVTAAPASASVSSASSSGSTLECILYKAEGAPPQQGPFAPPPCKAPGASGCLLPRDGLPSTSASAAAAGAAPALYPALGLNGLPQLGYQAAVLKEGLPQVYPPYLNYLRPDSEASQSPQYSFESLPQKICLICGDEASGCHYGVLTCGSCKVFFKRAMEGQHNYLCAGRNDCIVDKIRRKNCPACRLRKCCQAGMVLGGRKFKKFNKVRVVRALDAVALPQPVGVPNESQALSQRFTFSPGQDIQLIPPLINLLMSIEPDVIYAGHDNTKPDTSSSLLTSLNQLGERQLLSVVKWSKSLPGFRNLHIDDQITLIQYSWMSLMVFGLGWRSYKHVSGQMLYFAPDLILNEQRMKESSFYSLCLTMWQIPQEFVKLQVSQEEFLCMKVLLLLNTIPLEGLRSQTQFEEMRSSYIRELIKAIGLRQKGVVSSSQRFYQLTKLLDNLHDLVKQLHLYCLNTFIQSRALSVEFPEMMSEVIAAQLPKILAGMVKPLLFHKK
Chain of Nuclear receptor subfamily 1 group I member 2 (Homo sapiens) (O75469 whole entry, looked up): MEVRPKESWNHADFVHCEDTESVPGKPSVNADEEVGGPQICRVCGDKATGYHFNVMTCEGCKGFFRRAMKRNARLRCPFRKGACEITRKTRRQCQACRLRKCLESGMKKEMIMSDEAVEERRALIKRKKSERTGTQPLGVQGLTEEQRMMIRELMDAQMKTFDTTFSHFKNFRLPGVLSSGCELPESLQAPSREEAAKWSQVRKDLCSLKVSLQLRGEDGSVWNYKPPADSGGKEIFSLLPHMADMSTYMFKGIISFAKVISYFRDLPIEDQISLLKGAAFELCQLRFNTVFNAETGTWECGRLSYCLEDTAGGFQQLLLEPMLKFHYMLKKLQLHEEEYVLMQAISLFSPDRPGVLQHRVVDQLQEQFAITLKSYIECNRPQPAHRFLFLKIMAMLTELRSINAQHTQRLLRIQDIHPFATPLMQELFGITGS
Chain of Cytochrome P450 2D6 (Homo sapiens) (P10635 whole entry, looked up): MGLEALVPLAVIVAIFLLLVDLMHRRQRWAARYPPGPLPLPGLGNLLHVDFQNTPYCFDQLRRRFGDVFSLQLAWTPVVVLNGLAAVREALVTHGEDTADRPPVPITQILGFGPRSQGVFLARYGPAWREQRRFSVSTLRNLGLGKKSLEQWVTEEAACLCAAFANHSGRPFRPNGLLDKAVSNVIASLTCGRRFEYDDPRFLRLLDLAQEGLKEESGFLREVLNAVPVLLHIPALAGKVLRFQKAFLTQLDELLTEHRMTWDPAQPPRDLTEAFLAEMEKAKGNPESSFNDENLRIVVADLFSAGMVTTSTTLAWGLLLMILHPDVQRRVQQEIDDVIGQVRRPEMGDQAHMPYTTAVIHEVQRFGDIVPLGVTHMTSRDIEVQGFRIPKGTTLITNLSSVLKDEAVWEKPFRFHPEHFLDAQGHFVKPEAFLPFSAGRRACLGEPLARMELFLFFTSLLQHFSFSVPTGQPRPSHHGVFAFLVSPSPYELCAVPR
Chain of Cytochrome P450 2C9 (Homo sapiens) (P11712 whole entry, looked up): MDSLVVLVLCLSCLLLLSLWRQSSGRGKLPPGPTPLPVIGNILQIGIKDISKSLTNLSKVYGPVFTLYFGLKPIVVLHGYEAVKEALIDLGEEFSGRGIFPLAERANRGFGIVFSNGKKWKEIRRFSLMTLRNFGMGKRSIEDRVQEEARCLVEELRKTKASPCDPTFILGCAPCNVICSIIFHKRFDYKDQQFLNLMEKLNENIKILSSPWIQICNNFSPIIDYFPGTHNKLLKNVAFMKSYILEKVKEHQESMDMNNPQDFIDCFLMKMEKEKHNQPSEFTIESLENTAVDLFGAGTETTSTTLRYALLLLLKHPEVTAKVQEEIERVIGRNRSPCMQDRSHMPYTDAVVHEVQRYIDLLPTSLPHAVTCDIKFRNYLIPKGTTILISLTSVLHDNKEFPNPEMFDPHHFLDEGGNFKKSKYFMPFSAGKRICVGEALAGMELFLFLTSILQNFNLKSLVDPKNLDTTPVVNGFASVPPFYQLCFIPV
Chain of Cytochrome P450 2C19 (Homo sapiens) (P33261 whole entry, looked up): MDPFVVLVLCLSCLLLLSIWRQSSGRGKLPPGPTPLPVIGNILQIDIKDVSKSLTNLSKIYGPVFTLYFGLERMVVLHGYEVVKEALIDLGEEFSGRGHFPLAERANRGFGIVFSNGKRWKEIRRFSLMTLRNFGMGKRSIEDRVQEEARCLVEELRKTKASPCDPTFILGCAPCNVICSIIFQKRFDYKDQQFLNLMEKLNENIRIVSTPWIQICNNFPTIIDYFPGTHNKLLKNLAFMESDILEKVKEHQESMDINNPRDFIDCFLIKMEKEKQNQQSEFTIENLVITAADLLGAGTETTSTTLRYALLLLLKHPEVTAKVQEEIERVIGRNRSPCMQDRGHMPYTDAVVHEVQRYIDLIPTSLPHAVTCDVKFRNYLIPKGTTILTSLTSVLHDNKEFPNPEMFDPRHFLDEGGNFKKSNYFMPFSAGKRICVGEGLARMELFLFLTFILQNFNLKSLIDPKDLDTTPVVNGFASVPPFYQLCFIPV
Chain of Thyrotropin-releasing hormone receptor (Homo sapiens) (P34981 whole entry, looked up): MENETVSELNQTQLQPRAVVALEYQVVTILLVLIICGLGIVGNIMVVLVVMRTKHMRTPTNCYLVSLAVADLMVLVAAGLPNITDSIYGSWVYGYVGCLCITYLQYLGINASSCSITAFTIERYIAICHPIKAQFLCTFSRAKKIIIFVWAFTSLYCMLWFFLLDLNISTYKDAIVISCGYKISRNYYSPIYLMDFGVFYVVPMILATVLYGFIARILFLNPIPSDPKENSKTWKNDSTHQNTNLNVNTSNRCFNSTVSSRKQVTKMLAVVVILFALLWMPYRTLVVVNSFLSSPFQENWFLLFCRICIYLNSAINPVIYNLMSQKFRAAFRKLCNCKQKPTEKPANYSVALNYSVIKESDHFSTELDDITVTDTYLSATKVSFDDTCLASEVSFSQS

As for `Clc1ccc2c(c1)C(N1CCNCC1)=Nc1ccccc1O2`, the Potency is 5.45 µM (active) and inactive in test [1]; 29.8 µM (active) in test [9]; 3.99 µM (active) and 3.09 µM (active) in test [14]; 63.3 µM (active) and inactive in [15]; 17.8 µM (active) and inactive in test [16]. In addition, the Potency entry in test [2], in test [3], in test [4], in test [5], in [7] and in test [8] was “inactive” each time. For the same compound, the Potency result in [10], in test [11], in test [12] and in test [13] was “inactive” each time. Moreover, in test [6], the outcome was inactive.
On to `CCCCOCCOC(=O)c1ccccc1C(=O)OCCOCCCC`, for which the Potency in [1] was 53.3 µM (active); in [17], 59.8 µM (active) and inactive; in test [14] it was 31 µM (active) and 25.2 µM (active); in test [15] it was 3.48 µM (active) and 1.78 µM (active); in [16] it was 6.95 µM (active) and 7.1 µM (active). For the same compound, the Potency result in test [2], in test [3], in [4], in test [5], in test [7] and in [8] was “inactive” in each case. Also, the Potency entry in test [9], in [10], in [11], in test [12] and in test [13] was “inactive” each time. For the same compound, the outcome in [6] was inactive.
For `O=C1CC2(CCCC2)CC(=O)N1CCCCN1CCN(c2ncccn2)CC1`, the Potency result in test [1], in [2], in test [4], in [5], in [7] and in [8] was “inactive” throughout. Moreover, the Potency entry in test [9], in test [10], in [12] and in test [13] was “inactive” each time. The Potency in test [3] is 5.45 µM (active) and inactive. Further, the call in [6] was inactive.
As to `OCCN1CCNCC1`, the Potency result in test [1], in [2], in [3], in [4], in test [5] and in test [7] was “inactive” each time. Further, the Potency entry in [8], in [10], in [11], in test [12], in [13] and in [14] was “inactive” throughout. Moreover, the Potency entry in test [15] and in test [16] was “inactive” each time. In addition, the outcome in test [6] was inactive.
In the case of `CCC(=O)/C=C/C1C(C)=CCCC1(C)C` (configuration not stated), the Potency result in test [1], in test [2], in [3], in test [4], in [5] and in test [7] was “inactive” each time. Besides, the Potency entry in [8], in test [9], in [10], in test [11], in test [12] and in test [13] was “inactive” in each case. In test [14], the Potency entry is “inactive”. In test [6], the call was inactive. The Potency was 34.5 µM (active) in test [17]; 44.9 µM (active) and 15.9 µM (active) in [15]; 31.7 µM (active) in [16].
Take `c1cnc2cc3c(cc2n1)C1CNCC3C1`: the Potency result in test [1], in test [2], in [3], in test [4], in test [5] and in test [7] was “inactive” each time. Besides, the Potency result in test [8], in [9], in test [10], in test [11], in [12] and in test [13] was “inactive” each time. In addition, the Potency result in test [17], in [14], in [15] and in [16] was “inactive” throughout. Further, the compound was called inactive in test [6].
`O`: the Potency result in test [1], in [2], in test [3], in [4], in [5] and in test [7] was “inactive” each time. The Potency entry in [8], in [9], in test [10], in test [11], in [12] and in test [13] was “inactive” each time. In addition, in test [6], the outcome was inactive.
